# Experimental data published in paper PMC4242493, “Sequence specificity incompletely defines the genome-wide occupancy of Myc”.
# Whole data set: some 33,000 sequences, median “normalized occupancy” near 0.075, cut for the highest 2% near 0.095. For the sample, the highest values were picked, then their nearest neighbours and some sequences at random.
# Target: MaxL homodimer (Homo sapiens, UniProt P61244 1-160)
# Experiment: universal protein-binding microarray (PBM); PBS-based mixture, 10 nM His-tagged protein dimer, 2% milk, 200 ng/uL BSA, 50 ng/uL salmon testes DNA, 0.02% TX-100; detection with Alexa 488 anti-His antibody;; high values mean tight binding
# Conditions: protein: recombinant; tags: C-terminal His-tag (pET21a); chain copies: 2; dsDNA, one strand shown
# Outline: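 Arrays of the 'all 10-mer' universal design (Agilent 4 x 44 K) were exposed to 10 nM His-tagged protein dimer, stained with 10 ng/μL fluorophore-conjugated anti-His antibody and read on a GenePix 4400A to give a fluorescence intensity for each 8-mer. Binding occupancy is each intensity divided by the highest-ranked intensity.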
# MaxL homodimer, sequence (P61244 whole entry): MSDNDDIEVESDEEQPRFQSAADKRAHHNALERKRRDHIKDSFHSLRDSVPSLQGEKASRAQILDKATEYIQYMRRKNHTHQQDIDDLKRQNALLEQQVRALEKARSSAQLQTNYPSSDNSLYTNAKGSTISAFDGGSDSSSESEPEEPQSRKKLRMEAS
row,Sequence,binding signal [normalized occupancy]
1,CGCATCTC,0.0769
2,CATGCGTA,0.122
3,AACGCTAG,0.0726
4,CACCGTGC,0.0868
5,AAGCATTG,0.0783
6,AAACGTCG,0.0737
7,GACGCGAA,0.0735
8,AACACAGC,0.0787
9,CATAGGCG,0.0751
10,AGTGTGTG,0.0828
11,AACGCATC,0.0731
12,CGCATGAA,0.0861
13,ACCGCATA,0.0828
14,CACATGCC,0.134
15,AGATTTGC,0.0766
16,GAGATGCC,0.0786
17,TCGTTCCA,0.0775
18,GCATCACA,0.0871
19,ATCGTGTA,0.0829
20,TCACGAAA,0.0755
21,AAACATTA,0.0779
22,AGCACATA,0.0807

row,Sequence,binding signal [normalized occupancy]
1,CGATGTGC,0.0807
2,GGACCCCA,0.0794
3,CCAATGCG,0.0793
4,TCTCCAAA,0.0803
5,TACAGACA,0.0803
6,CTCCTTCC,0.081
7,ATCACGGC,0.0739
8,CACGCGAA,0.105
9,CAATGTGG,0.097
10,CATGCCCC,0.0965
11,CCGTGGTC,0.074
12,GGGTGGAC,0.0796
13,AAATGCAG,0.0778
14,CGCCATGC,0.0988
15,ACCACGCA,0.0954
16,TGGGTGAA,0.0791
17,AGCGTCGC,0.0721
18,ATACCACA,0.089
19,CACGGGGG,0.101
20,AGAGCATG,0.0989
21,CGCCACAA,0.076
22,ACCGGTTA,0.0751

row,Sequence,binding signal [normalized occupancy]
1,GACATTAC,0.0843
2,ACACGAAT,0.0776
3,ATCTCGTA,0.0765
4,AGCATGCG,0.124
5,ATATGCGA,0.0834
6,ACGCGTGC,0.13
7,ACATGCGT,0.127
8,AACCACAA,0.0762
9,GATGCTTA,0.0759
10,GATATGCA,0.0792
11,ACGAGACA,0.0856
12,AACGTGGA,0.115
13,AAGTGGCT,0.072
14,CATGCCCG,0.0842
15,ACACGCTG,0.108
16,AAAGCATG,0.104
17,CCAGAATC,0.0733
18,ATACCACG,0.0991
19,ATGTGTCG,0.0903
20,CGCAGTAC,0.0724
21,CTTGTAAC,0.0775
22,ATGAGAGC,0.078

row,Sequence,binding signal [normalized occupancy]
1,CGCGCGCG,0.0873
2,ATCCACAT,0.0977
3,ATTCTATG,0.0827
4,ACATGTCT,0.0899
5,AGATAATC,0.0755
6,CGACGTGC,0.083
7,CATGTGGC,0.165
8,CGCATCCC,0.0821
9,ACAAATGT,0.079
10,AGTCATGC,0.096
11,ACGCCGCG,0.0773
12,ATTGAGAG,0.0765
13,AATGCTTC,0.0816
14,AATGCACT,0.0779
15,CGTCGAAC,0.0719
16,AGATGTAC,0.0766
17,GATCTTGC,0.0794
18,CACGAGTC,0.0906
19,ATATGTTA,0.0924
20,GGCATGAC,0.0858
21,CCGCATGA,0.113
22,ACACACGT,0.0986

row,Sequence,binding signal [normalized occupancy]
1,GGTCTTTA,0.0763
2,TATGCTAA,0.0798
3,TAAATAAA,0.0766
4,CTCCCGAA,0.0776
5,CGCCGAAA,0.0723
6,ACAGGTCA,0.0797
7,ACGTGCAG,0.101
8,GACCATGA,0.0823
9,CATGCGAA,0.0898
10,CAATGCGA,0.0774
11,ACACGTAC,0.0858
12,GCACATAC,0.0803
13,CATGCGGA,0.126
14,AATGTGAA,0.0782
15,ACCCACTA,0.085
16,CGCGACGA,0.0728
17,CGGATGCC,0.0725
18,GGAGCCAA,0.0767
19,AGGCATGC,0.1
20,ACGACGAG,0.0759
21,CAGGTGGC,0.0954
